Screening data as filed in PubChem BioAssay.
Gal4-VP16 FLuc = VP16 counterscreen qHTS for inhibitors of ROR gamma transcriptional activity; Drosophila S2 Gal4-VP16 UAS-luciferase, luminescence, 20 h; Potency, µM (series often up to 53.6 µM), for inactives: at the highest dose activity, negative = inhibition, most hits filed as inhibitors; 310,000 compounds, 3.5% hits; AID 2546, 2010;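 note: Gal4-VP16 expression switched on by copper sulfate through the metallothionein promoter; % is set by controls: 0 for no effect and ±100 for the full control effect; nearly all actives have a fitted effect of over 50% in size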
ELG1 DNA repair = qHTS screen for small molecules that inhibit ELG1-dependent DNA repair in human embryonic kidney (HEK293T) cells expressing luciferase-tagged ELG1; 330,000 compounds, 2.3% hits; Potency, µM (top dose mostly 46.1 µM), inactives show top-dose activity change, negative = inhibition, most hits filed as inhibitors; HEK293T ELG1-luciferase reporter, luminescence, 16 h; DNA damage induced by 5-fluorouridine; note: % is set by controls: 0 for no effect and ±100 for the full control effect; nearly all actives have a fitted effect of over 55% in size
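5-Fluorouridine DNA damage + compound/DMSO, 2,000 cells/well, 16 h, 37 °C/5% CO2. ONE-Glo, 30 min RT, luminescence. Readout = decrease in reporter signal.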
SW480 rerep = A quantitative high throughput screen for small molecules that induce DNA re-replication in SW480 colon adenocarcinoma cells. 340,000 compounds, 1.8% hits. Potency, µM (doses to about 46.1 µM), inactives show at the top dose re-replication activation, hits mostly activators. SW480 DNA re-replication, Hoechst DNA content imaging, 48 h; note: % of control where 0% means no effect; nearly all actives have a fitted effect of over 55% in size
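Cells (250 per well) received 23 nL compound or DMSO by pin tool and were kept 48 hr at 37 C, 5% CO2. Nuclei were then stained with Hoechst for 40 min and scanned for DNA content.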
MCF10A rereplic = A quantitative high throughput screen for small molecules that induce DNA re-replication in MCF 10a normal breast cells. MCF 10A DNA re-replication, Hoechst nuclear intensity, 48 h. Potency, µM (titrated, usually from 46.1 µM), without a hit: top-dose activity, positive = re-replication, actives largely listed as activators. 350,000 compounds, 2.9% hits. AID 624296, 2012; note: % of control where 0% means no effect; nearly all actives have a fitted effect of over 50% in size
RORg inh = qHTS for inhibitors of ROR gamma transcriptional activity; Nuclear receptor ROR-gamma (Mus musculus), P51450; Drosophila S2 Gal4-RORgamma UAS-luciferase reporter, 20 h; Potency, µM (series often up to 53.6 µM), without a hit: top-dose activity change, negative = inhibition, usual class: inhibitors; 310,000 compounds, 5.4% hits; AID 2551, 2010; note: % is set by controls: 0 for no effect and ±100 for the full control effect; nearly all actives have a fitted effect of over 60% in size
Target sequence (P51450 whole entry, looked up, the tested form may be a part): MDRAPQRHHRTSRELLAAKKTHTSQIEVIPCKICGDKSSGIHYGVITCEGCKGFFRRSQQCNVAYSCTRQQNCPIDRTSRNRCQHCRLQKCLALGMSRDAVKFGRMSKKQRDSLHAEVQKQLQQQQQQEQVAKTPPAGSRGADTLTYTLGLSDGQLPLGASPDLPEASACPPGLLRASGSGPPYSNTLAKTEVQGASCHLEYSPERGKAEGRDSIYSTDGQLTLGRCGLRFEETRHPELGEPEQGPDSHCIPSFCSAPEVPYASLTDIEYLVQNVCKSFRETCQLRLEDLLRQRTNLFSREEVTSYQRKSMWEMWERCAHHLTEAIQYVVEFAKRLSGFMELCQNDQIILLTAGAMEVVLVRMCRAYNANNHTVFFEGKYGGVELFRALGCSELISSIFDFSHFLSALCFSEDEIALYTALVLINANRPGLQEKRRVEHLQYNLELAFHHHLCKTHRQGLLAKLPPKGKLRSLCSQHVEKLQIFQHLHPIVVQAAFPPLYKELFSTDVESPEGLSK
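Compounds are pin-transferred onto Drosophila Schneider cells expressing a copper-inducible Gal4–ROR gamma transactivation domain fusion. After 1 hr, copper sulfate is added to 700 uM final; luciferase is read 20 hr later.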
* marks the source's active call; other numbers are inactive results; ? = inconclusive; · = no result shown; [ ] = remark or other dose. Hits are enriched below; roughly 10% of the tested compounds scored in any of these assays. Calls come from the whole dose curve; as a rule, active = well fitted curve in the direction sought with a large enough effect; inconclusive = small, poorly fitted or top-dose-only effect, or another doubt; inactive = no such curve, though single readings can be large; an effect the other way counts as inactive or inconclusive. Potency is the fitted concentration of half-maximal effect.

SMILES	Gal4-VP16 FLuc	ELG1 DNA repair	SW480 rerep	MCF10A rereplic	RORg inh
Cc1cccnc1NC1(C(F)(F)F)N=C(c2ccccc2)NC1=O (stereo not given)	-2%	2%	-1%	3%	1%
Cc1cccc(NC(=O)CCC2CCN(Cc3nccs3)CC2)c1	4%	2%	-10%	-3%	1%
CCOC(=O)C1CCN(C(=O)COc2ccc(S(=O)(=O)N3CCCC3)cc2C)CC1	7%	?	-12%	-10%	17%
CCN1CCc2nc(NC(=O)c3ccccc3)sc2C1	11µM*	·	2%	11%	14µM*
Cc1ccc2nc(-c3ccccc3N)[nH]c2c1	-3%[10 µM]	?	?	-2%	10µM*
Cc1ccc2oc3c(SCc4nc5ccccc5[nH]4)nc(C)nc3c2c1	·	0%	14%	9%	·
CC1CCCN(c2nc(-c3cccnc3)nc3scc(-c4ccccc4)c23)C1 (stereo not given)	?	?	1%	23µM*	?
Cc1ccc(CNC(=O)c2ccc(Cl)c(S(N)(=O)=O)c2)n1C	1%	-24%	-3%	-8%	-2%
CS(=O)(=O)N1CCC(c2noc(-c3ccc(C(F)(F)F)cc3)n2)CC1	10µM*	-20%	-16%	26%	?
Cc1ncn(-c2ccccc2)c1-c1ccccc1	·	-5%	3%	7%	·
CCc1ccc(Nc2nc(C)cc(C)n2)cc1	7%	?	-9%	2%	10%
CCC(=O)Nc1ccc(-c2csc(NNC(C)=O)n2)cc1	-3%	0%	6%	-2%	22%
COc1ccc(CCNC(=O)c2ccc(CNc3nc(=S)[nH]c4ccccc34)cc2)cc1OC	4%	15µM*	-1%	11%	-12%
Cc1ccc(NC(=S)NCc2ccccc2)cc1[N+](=O)[O-]	?	1%	2%	?	?
COc1cc(S(=O)(=O)N2CCn3cccc3C2C)ccc1NC(C)=O (stereo not given)	·	29%	-7%	0%	·
COc1ccc(C(=O)COC(=O)c2ccc(OC)c(OC)c2)cc1OC	2%	3%	3%[9.22 µM]	17%	-12%
COc1ccc(C(C(=O)NC(C)(C)C)N(Cc2cccs2)C(=O)CCC(=O)Nc2cc(C)on2)cc1 (stereo not given)	3%	?	13%	?	21%
O=c1cc(-c2ccc(O)cc2)oc2ccc3ccccc3c12	·	?	20%	18µM*	·
C#CCNC(=O)C1=C[C@H](c2csc3ccccc23)C[C@H](OCc2ccc(CO)cc2)O1	-2%	?	?	2.1µM*	28%
COc1ccc2oc(=O)c(C(=O)Nc3cccc(C(C)=O)c3)cc2c1	5.6µM*	?	1%	-2%	2µM*
CNC1C(O)C(O)C(CO)O[C@H]1OC1C(O[C@@H]2C(O)C(O)[C@@H](N=C(N)N)C(O)C2N=C(N)N)OC(C)[C@]1(O)C=O (stereo not given in full)	-3%	·	·	·	-9%
O=S(=O)(c1cc(-c2nnc(-c3ccc(Br)cc3)o2)ccc1Br)N1CCCCCC1	-2%	21µM*	2%	24%	-33%
Cc1cc(C)c2nc(NC(=O)c3ccc4c(=O)n5c(nc4c3)CCCCC5)sc2c1	-7%	10µM*	-1%	16%	2%
COc1ccccc1NC(=S)NC1CC2CCC1C2 (stereo not given)	16µM*	11%	-3%	6%	2.2µM*
CC(C)CCN(C(=S)NC(=O)C1CCCCC1)c1c(N)n(Cc2ccccc2)c(=O)[nH]c1=O	3%	0%	2%	-2%	-5%
O=C(CSc1n[nH]c(-c2ccccn2)n1)Nc1ccc(Cl)cc1	0.1µM*	21µM*	9.2µM*	20%	2.5µM*
CC1CC(C)CN(C(=O)c2cccc(S(=O)(=O)Nc3cc(C(F)(F)F)ccc3Cl)c2)C1 (stereo not given)	-12%	-6%	-5%	?	?
CC(=O)Oc1c(C)c2c3c(c1OC(C)=O)[C@@H](C)CC[C@@H]3[C@@H](C)C[C@H]2C=C(C)C	·	1%	6%	26µM*	·
